High-throughput results from PubChem.
An excerpt weighted towards active compounds, which were near 6.7% of everything screened.
Anthrax LF inh2: anthrax lethal factor protease inhibition. P15917. multiplex microsphere protease cleavage assay, LF. inhibition, % at 10 µM. 360,000 tested, 0.12% active; also: plate controls were buffer without enzyme for full effect and enzyme alone for no effect
Target sequence (P15917 whole entry, looked up): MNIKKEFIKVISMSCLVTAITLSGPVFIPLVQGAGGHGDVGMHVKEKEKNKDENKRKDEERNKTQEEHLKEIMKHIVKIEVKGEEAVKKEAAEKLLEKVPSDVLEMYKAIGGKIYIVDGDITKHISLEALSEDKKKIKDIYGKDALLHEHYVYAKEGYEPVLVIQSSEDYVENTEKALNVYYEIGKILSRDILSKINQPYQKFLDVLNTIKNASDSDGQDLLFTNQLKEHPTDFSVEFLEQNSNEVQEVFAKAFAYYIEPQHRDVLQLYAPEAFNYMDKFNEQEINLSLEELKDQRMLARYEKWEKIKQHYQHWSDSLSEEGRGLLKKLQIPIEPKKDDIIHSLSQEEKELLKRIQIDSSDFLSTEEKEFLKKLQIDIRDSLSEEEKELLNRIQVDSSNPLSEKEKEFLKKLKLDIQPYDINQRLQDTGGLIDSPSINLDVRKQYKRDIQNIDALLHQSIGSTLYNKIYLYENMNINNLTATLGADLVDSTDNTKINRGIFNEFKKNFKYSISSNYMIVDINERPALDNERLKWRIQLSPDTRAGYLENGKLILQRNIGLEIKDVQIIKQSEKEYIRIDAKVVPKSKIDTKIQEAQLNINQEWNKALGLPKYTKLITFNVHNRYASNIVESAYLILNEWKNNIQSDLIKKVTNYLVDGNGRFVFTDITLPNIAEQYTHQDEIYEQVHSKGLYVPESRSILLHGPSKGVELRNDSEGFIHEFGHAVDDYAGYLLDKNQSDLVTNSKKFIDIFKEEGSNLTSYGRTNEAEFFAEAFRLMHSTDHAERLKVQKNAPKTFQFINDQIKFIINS
BoNT F protease: inhibitors of Botulinum neurotoxin F light chain protease. Multiplex microsphere protease cleavage assay, flow cytometry. inhibition, % at 10 µM. 360,000 tested, 0.22% active. AID 588497; in the data active = inhibition above about 35%, passing the limit was not always enough; inconclusive = no clear call, values can overlap the other calls; also: plate controls were buffer without enzyme for full effect and enzyme alone for no effect
GDH-TPI inh: counter-screen for M. tuberculosis FBA inhibitors: GDH-TPI coupled enzymes; GDH-TPI coupled enzyme counterscreen, NADH absorbance; 360,000 tested, 1.2% active; inhibition, % at 4.8 µM; in the data active = inhibition above about 30%;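 also: 0% = DMSO wells and 100% = wells lacking the enzyme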
Mtb FBA inh: inhibits M. tuberculosis FBA enzyme; P9WQA3; purified M. tuberculosis FBA, fluorescence read-out; inhibition, % at 1 µM; 360,000 tested, 2.3% active; AID 588726; in the data active = inhibition above about 27%;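 also: 0% = vehicle and 100% = reference inhibitor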
Autofluor counter: flagged as autofluorescent in microsphere protease counterscreen | compound autofluorescence counterscreen, microsphere flow cytometry; stronger effect = higher value | fluorescence intensity (concentration not given with the values) | 360,000 tested, 3.1% active | AID 624483; in the data active = fluorescence intensity above about 16000; inconclusive = no clear call, values can overlap the other calls
BoNT A protease: blocks Botulinum neurotoxin A light chain protease; inhibition, % at 10 µM; multiplex microsphere protease substrate cleavage, flow cytometry; 360,000 tested, 0.17% active; also: plate controls were buffer without enzyme for full effect and enzyme alone for no effect
Numbers without * were called inactive; ? = inconclusive; . = not tested or not shown. Rule as the data show it, unless noted: active = inhibition above about 30%; inconclusive = no clear call, values can overlap the other calls; inactive = below that.

SMILES	Anthrax LF inh2	BoNT F protease	GDH-TPI inh	Mtb FBA inh	Autofluor counter	BoNT A protease
N#Cc1nc(-c2cccs2)oc1NCc1ccccc1Cl	-3	-3	25	158*	2210	0
COc1ccc(-c2noc(CCCC(=O)Nc3ccc(C(N)=O)cc3)n2)cc1	0	-5	1	4	22075*	-5
CC1(C(=O)NS(=O)(=O)c2cccc(C#N)c2)CCN1C(=O)C/C=C/c1ccccc1 (stereo not drawn)	-3	2	16	3	2990	0
Cc1ccc(-n2ncc(-c3nnc(SCC(=O)NC4CCCC4)o3)c2N)cc1C	-1	8	-4	2	4443	1
Oc1ccc(C(=S)N2CCCCCC2)cc1	.	.	0	0	.	.
COc1cc(CNCc2ccccc2C(F)(F)F)cc(OC)c1	6	-9	2	8	3229	0
CSc1ccccc1NC(=O)c1cc(-c2cccs2)on1	-1	2	13	6	24196*	?
CN(C)c1ccc(/C=N/NC(=O)C(=O)/C=C2\NC3(CCCC3)Cc3ccccc32)cc1	-2	-8	31*	-6	9817	0
Fc1ccc(C2=CC(c3ccc(Br)o3)n3ncnc3N2)cc1 (stereo not drawn)	-2	-3	11	43*	2535	2
NC(=O)Cn1cc(C=C2C(=O)NC(=O)NC2=O)c2ccccc21	3	-4	4	-1	2839	-2
COc1ccc(/C=C/c2cc(-c3ccc(C)cc3)o[n+]2C)cc1	8	6	55*	12	11045	8
CN1CCN(S(=O)(=O)c2cccc([N+](=O)[O-])c2)CC1	-1	-1	1	0	20528*	0
COc1ccc(OC)c(-c2cc(C(=O)N3CCN(c4ncccn4)CC3)c3ccccc3n2)c1	7	-8	7	6	?	1
O=C(Nc1cc(S(=O)(=O)N2CCOCC2)ccc1N1CCOCC1)c1cn2ccccc2n1	-5	4	7	9	3689	1
COC(=O)c1c[nH]c(=O)c2ccccc12	-4	-2	4	3	4018	0
CCc1cc2c(=O)c(-c3nc4ccccc4n3C)coc2c(CN2CCN(C)CC2)c1O	-3	0	13	7	4735	0
CC(=O)NC1C(OCCOc2ccc(Cl)cc2C)OC(CO)C(O)C1O (stereo not drawn)	1	16	-8	2	3577	-3
COc1ccc(C(=O)c2ccc(N(C)C)cc2)c(OC)c1	-1	-12	31*	0	11642	0
Cc1ccc(CS(=O)(=O)c2nsc(C)c2C#N)cc1	-1	-2	-1	1	2634	-1
CC(=O)Nc1cccc(-c2ccnc3c2CC(C(=O)Nc2cccc(NS(C)(=O)=O)c2)O3)c1 (stereo not drawn)	1	1	4	10	3759	0
Cc1ccc(C(=O)N/N=C/C=C/c2ccccc2)cc1	1	0	31*	1	2141	0
Cc1cc(N2C(=O)C(=O)/C(=C(/O)c3ccc(F)cc3)C2c2ccc(F)cc2)no1 (stereo not drawn)	1	6	24	1	3248	1
COC(=O)C1=NN(C(=O)c2ccccc2)C(O)(c2ccc([N+](=O)[O-])cc2)C1 (stereo not drawn)	-10	17	-6	-4	3358	0
COc1ccc(-c2ccc(C(=S)N3CCN(C(C)=O)CC3)o2)cc1	3	-4	32*	7	7964	4
COc1cccc(C(=O)Nc2nnc(Cc3ccc(OC)c(OC)c3)s2)c1	-7	-5	0	2	6392	-1
SMILES	Anthrax LF inh2	BoNT F protease	GDH-TPI inh	Mtb FBA inh	Autofluor counter	BoNT A protease
Cc1cccc(NC(=O)CCS(=O)(=O)c2ccccc2)c1	-12	?	2	-1	4799	-6
Cn1c(SCC(=O)N2CCCCC2)nnc1-c1ccc(S(=O)(=O)N2CCOCC2)cc1	-4	-5	2	11	17538*	-3
CCCc1cc(NCC2CCCO2)n2c(nc3ccccc32)c1C#N (stereo not drawn)	-1	-3	15	192*	3775	1
COc1ccc(OC)c(-c2nnc(SCC(=O)NC3CCCCC3)o2)c1	-4	0	14	2	6124	0
COc1cccc(/C=C(\C#N)c2nc3ccccc3[nH]2)c1OCC(=O)O	0	6	35*	5	3120	-3
CN1c2cccc3cccc(c23)N(C)C1c1cccs1	0	-15	13	-1	4624	-1
COC(=O)CCS(=O)(=O)c1nc(-c2ccccc2)cc(C(F)(F)F)n1	-1	2	-3	5	21982*	2
COc1cc(-c2noc(-c3ccco3)n2)cc(OC)c1OC	-4	-1	2	2	3903	0
O=C(O)CSc1nnc(-c2ccc(S(=O)(=O)N3CCCC3)cc2)n1Cc1ccco1	0	-3	-6	2	11292	0
CC(=O)N(CCc1ccccc1)Cc1cc2cc(C)ccc2[nH]c1=O	-8	-23	10	1	4478	-3
CC(C)(C)c1cnnn1-c1ccc(C=O)cc1	-4	-4	5	-1	24224*	-3
CCCCNC(=O)CSc1nnc(-c2ccc(S(=O)(=O)N3CCCC3)cc2)n1C	-8	3	5	2	4080	1
O=c1[nH]ncc(N/N=C\c2cccnc2)c1Cl	.	.	43*	2	.	.
CCC1CCCN1Cn1cnc2c([nH]c3ccc(Cl)cc32)c1=O (stereo not drawn)	-2	0	11	4	11378	-1
COC(=O)C1=C(c2c(C)noc2C)C[C@@H]2CC[C@H]1N2C(=O)N1CCC(C)CC1	2	3	9	-4	3344	0
COc1ccc(-n2nnnc2SCC(=O)Nc2nnn(C)n2)cc1	-2	0	0	-2	22244*	2
C(=N\N1CCN(Cc2cccc3ccccc23)CC1)/c1cccnc1	-11	5	4	3	20176*	7
c1coc(-c2nnc(-c3cccs3)o2)c1	-17	-8	6	150*	?	?
O=C(O)C1=C[C@H](c2ccc3c(c2)OCO3)C[C@H](OCc2ccc(CO)cc2)O1	0	-2	10	3	3924	0
CC(=O)c1ccc(Sc2ccc(C(C)=O)cc2)cc1	-1	-1	19	8	1947	0
Cc1cc(C)n(CCCNC(=O)c2ccc(S(=O)(=O)NCc3ccco3)cc2)n1	-2	0	1	-1	21580*	?
O=C(CN(C(=O)CNS(=O)(=O)c1ccccc1)c1ccc(Cl)cc1)NCC1CCCO1 (stereo not drawn)	3	-24	7	-1	3675	-3
CN(C)c1cccc2c(S(=O)(=O)N3CCOCC3)cccc12	-1	8	15	2	4963	0
COCCNC(=O)/C(C#N)=C/c1cc(C)n(-c2ccc(C)cc2)c1C	10	0	31*	6	3750	-1
